Reference: PubChem BioAssay

System: Lefty1
Assay: Lefty1 protein binding to printed compounds – biochemical, small-molecule microarray, 635/667 nm fluorescence, primary screen (AID 1139)
Settings: fluorescence 635/667, higher = more signal

| Compound | composite z-score |
| --- | --- |
| CC(=O)NCCCC[C@@H]1NC(=O)[C@@H]2C[C@H](C(=O)NCCCCCCN)[C@H](c3cccc(OCCO)c3)N2C1=O | -0.555 |
| CN(C)CCCCNC(=O)[C@H]1C[C@H]2C(=O)N[C@@H](CCCC[N+](C)(C)C)C(=O)N2[C@H]1c1ccc(O)cc1 | 0.306 |
| CC(C)N1CC=CC23O[C@@H]4/C=C\CCCOC(=O)C4[C@H]2C(=O)N(CCCCCCO)[C@@H]3C1=O (stereo partly specified) | -0.934 |
| O=C(CS)NCCCCCCNC(=O)[C@@H]1C[C@@H]2C(=O)NCC(=O)N2[C@@H]1c1ccc(O)cc1 | -0.628 |
| COc1ccc([Si](C)(C)[C@H]2[C@H](CCO)O[C@@]3(C(=O)N(Cc4ccccc4)c4ccc(N5C(=O)c6ccccc6Oc6ccccc65)cc43)[C@@H]2C)cc1 | -0.204 |
| NC(=O)[C@H]1[C@@H]2C(=O)O[C@@H](c3ccccc3)[C@@H](c3ccccc3)N2[C@@H](c2ccc(O)cc2)[C@]12C(=O)Nc1ccccc12 | -0.502 |
| [N-]=[N+]=NCc1ccccc1[C@@H]1OC(c2ccc(OCCCO)cc2)=N[C@]1(Cc1ccccc1)C(=O)NCCN1CCOCC1 | -0.0059 |
| O=C1C2C=CC(C(O)c3ccc4c(c3)OCO4)N(Nc3ccccc3)C2C(=O)N1c1ccccc1 (stereo unspecified) | 0.153 |
| O=C(CS)NCCCCCNC(=O)[C@@H]1C[C@@H]2C(=O)N[C@@H](Cc3ccccc3)C(=O)N2[C@@H]1c1cccc(OCCO)c1 | 0.4 |
| NCCCCCNC(=O)[C@@H]1C[C@@H]2C(=O)N3CCC[C@H]3C(=O)N2[C@@H]1c1ccc(O)cc1 | 1.08 |
| COc1cc(NN2C(C(O)c3ccccc3)C=CC3C(=O)N(C)C(=O)C32)cc(OC)c1OC (stereo unspecified) | 0.229 |
